The results in this text go back to PubChem BioAssay (NCI).

Experiment [1] can be described thus: NCI Yeast Anticancer Drug Screen. Data for the rad50 strain (AID 155).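 Also: 0% = growth of vehicle-only cultures of the same strain.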 The conditions noted are these: S. cerevisiae rad50 strain growth inhibition, active compounds read high. In a few lines:
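Vehicle-treated cultures provide the reference for the growth inhibition reported for compound-exposed, repair-deficient yeast.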

Experiment [2] is described as follows: NCI Yeast Anticancer Drug Screen. Data for the mec2-1 strain (AID 157). The conditions noted are these: S. cerevisiae mec2-1 strain, active compounds read high. An outline of the steps: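 Using mec2-1 yeast: add compound, measure growth, express inhibition versus vehicle-treated cultures.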
Experiment [3] is described as follows: NCI Yeast Anticancer Drug Screen. Data for the sgs1 mgt1 strain (AID 161).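 Also: 0% = growth of cultures given vehicle only.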 The following applies: S. cerevisiae sgs1 mgt1 strain, active compounds read high. An outline of the steps:
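This yeast growth screen uses a strain with defined DNA-repair lesions; compound-treated growth is compared with vehicle-treated growth.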

Experiment [4] can be described thus: NCI Yeast Anticancer Drug Screen. Data for the cln2 rad14 strain (AID 165).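 Also: 0% = growth equal to vehicle treated cultures.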 The conditions noted are these: S. cerevisiae cln2 rad14 strain, active compounds read high. An outline of the steps: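 Yeast strain cln2 rad14, bearing defects in cell cycle control and DNA repair, serves as the test system; values reflect growth inhibition compared with vehicle.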
The nature of experiment [5]: NCI Yeast Anticancer Drug Screen. Data for the bub3 strain (AID 167). The conditions noted are these: S. cerevisiae bub3 mutant strain, active compounds read high. An outline of the steps: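 Mutant yeast screening strain plus compound; vehicle-treated cultures serve as the 0% inhibition reference.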
The nature of experiment [6]: NCI Yeast Anticancer Drug Screen. Data for the mlh1 rad18 strain (AID 175). The conditions noted are these: S. cerevisiae mlh1 rad18 strain growth inhibition, active compounds read high. In a few lines:
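Steps: expose repair-defective yeast to compound; measure growth; express inhibition against vehicle-treated controls.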

Where [7] appears, read: at 5.0 µM (retest, dose inferred, filed as 0.5).
Where [8] appears, read: at 50.0 µM (retest, dose inferred, filed as 5.0).

This is part of a sample that, as a whole, favours compounds with a hit. Of some 79,000 tested, about 15% had one in any assay. Unmarked numbers belong to inactive results. Active and inactive are the calls of the source. Rule as the data show it: active = growth inhibition above about 70%; inactive = the rest.

`CCCCCCCCCCCCCCCCCCOC(=O)Nc1ccc(C)c(NC(=O)OCCCCCCCCCCCCCCCCCC)c1`: the growth inhibition in experiment [1] (setting [7]) is -11%; in experiment [1] (setting [8]), -18%; in experiment [1] (at 50.0 µM) it was 70.2% (active); in experiment [2] (setting [7]), 6%; in experiment [2] (setting [8]) it was -1%; in experiment [2] (at 50.0 µM), 60.9%. In addition, the growth inhibition in experiment [3] (setting [7]) is -6%; in experiment [3] (setting [8]) it was -11%; in experiment [3] (at 50.0 µM) it was 59.8%; in experiment [4] (setting [7]), 0%; in experiment [4] (setting [8]), -19%; in experiment [4] (at 50.0 µM), 26.4%. The growth inhibition is -3% in experiment [5] (setting [7]); -3% in experiment [5] (setting [8]); 83.6% (active) in experiment [5] (at 50.0 µM); -11% in experiment [6] (setting [7]); -9% in experiment [6] (setting [8]); 79.2% (active) in experiment [6] (at 50.0 µM).
For the molecule `CCOc1ccccc1N=Nc1ccc2oc(=O)c(C(=O)Nc3cccc(C)c3)cc2c1`, the growth inhibition in experiment [1] (setting [7]) is 3%; in experiment [1] (setting [8]), 13%; in experiment [1] (at 50.0 µM) it was 52.1%; in experiment [2] (setting [7]), 3%; in experiment [2] (setting [8]) it was -2%; in experiment [2] (at 50.0 µM) it was 25.9%. The growth inhibition in experiment [3] (setting [7]) was 8%; in experiment [3] (setting [8]) it was -5%; in experiment [3] (at 50.0 µM), 64.8%; in experiment [4] (setting [7]), -4%; in experiment [4] (setting [8]), 4%; in experiment [4] (at 50.0 µM), -76%. Besides, the growth inhibition in experiment [5] (setting [7]) is -4%; in experiment [5] (setting [8]), -12%; in experiment [5] (at 50.0 µM) it was 9.9%; in experiment [6] (setting [7]) it was 3%; in experiment [6] (setting [8]), 12%; in experiment [6] (at 50.0 µM), 89% (active).
Turning to `Nc1ccc(CSc2ccc(Cl)cc2)cc1Cl`, the growth inhibition in experiment [1] (setting [7]) was -3%; in experiment [1] (setting [8]), 99% (active); in experiment [1] (at 50.0 µM), 37%; in experiment [2] (setting [7]) it was -5%; in experiment [2] (setting [8]) it was 99% (active); in experiment [2] (at 50.0 µM), 3.9%. Also, the growth inhibition in experiment [3] (setting [7]) was -6%; in experiment [3] (setting [8]), 98% (active); in experiment [3] (at 50.0 µM), 40.9%; in experiment [4] (setting [7]), -16%; in experiment [4] (setting [8]), 99% (active); in experiment [4] (at 50.0 µM) it was -24.7%. The growth inhibition in experiment [5] (setting [7]) is 32%; in experiment [5] (setting [8]), 99% (active); in experiment [5] (at 50.0 µM), 4.35%; in experiment [6] (setting [7]) it was 1%; in experiment [6] (setting [8]), 99% (active); in experiment [6] (at 50.0 µM) it was 13.7%.
On to `COC(=O)C1C2CC3c4[nH]c5cc(OC)c(Br)cc5c4CCN3CC2CC(OC(=O)c2cc(OC)c(OC)c(OC)c2)C1OC` (stereo not given), for which the growth inhibition in experiment [1] (setting [7]) is -4%; in experiment [1] (setting [8]) it was 91% (active); in experiment [1] (at 50.0 µM), 89.7% (active); in experiment [2] (setting [7]), -4%; in experiment [2] (setting [8]), 74% (active); in experiment [2] (at 50.0 µM), 87.5% (active). Moreover, the growth inhibition was -5% in experiment [3] (setting [7]); 82% (active) in experiment [3] (setting [8]); 86.2% (active) in experiment [3] (at 50.0 µM); 8% in experiment [4] (setting [7]); 86% (active) in experiment [4] (setting [8]); 84.3% (active) in experiment [4] (at 50.0 µM). In addition, the growth inhibition was -16% in experiment [5] (setting [7]); 87% (active) in experiment [5] (setting [8]); 86.2% (active) in experiment [5] (at 50.0 µM); -30% in experiment [6] (setting [7]); 97% (active) in experiment [6] (setting [8]); 86.6% (active) in experiment [6] (at 50.0 µM).
Turning to `O=C1NN=C(c2ccc(Cl)cc2)CC1C1C(=O)N(c2ccccc2)N=C1c1ccccc1` (stereo not given), the growth inhibition in experiment [1] (setting [7]) was 96% (active); in experiment [1] (setting [8]), 96% (active); in experiment [1] (at 50.0 µM) it was 98.5% (active); in experiment [2] (setting [7]), 96% (active); in experiment [2] (setting [8]) it was 98% (active); in experiment [2] (at 50.0 µM), 98.9% (active). The growth inhibition is 95% (active) in experiment [3] (setting [7]); 98% (active) in experiment [3] (setting [8]); 99.3% (active) in experiment [3] (at 50.0 µM); 88% (active) in experiment [4] (setting [7]); 97% (active) in experiment [4] (setting [8]); 96.3% (active) in experiment [4] (at 50.0 µM). The growth inhibition in experiment [5] (setting [7]) is 97% (active); in experiment [5] (setting [8]) it was 95% (active); in experiment [5] (at 50.0 µM), 97.8% (active); in experiment [6] (setting [7]), 97% (active); in experiment [6] (setting [8]) it was 96% (active); in experiment [6] (at 50.0 µM), 98.3% (active).
Take `NCCCN1c2ccccc2Sc2ccc(Cl)cc21`: the growth inhibition was -7% in experiment [1] (setting [7]); 75% (active) in experiment [1] (setting [8]); -10.7% in experiment [1] (at 50.0 µM); 12% in experiment [2] (setting [7]); 58% in experiment [2] (setting [8]); -25.5% in experiment [2] (at 50.0 µM). The growth inhibition in experiment [3] (setting [7]) was 10%; in experiment [3] (setting [8]), 83% (active); in experiment [3] (at 50.0 µM), 13.4%; in experiment [4] (setting [7]) it was 0%; in experiment [4] (setting [8]), 20%; in experiment [4] (at 50.0 µM), -25.7%. For the same molecule, the growth inhibition was -1% in experiment [5] (setting [7]); 37% in experiment [5] (setting [8]); 71.9% (active) in experiment [5] (at 50.0 µM); 17% in experiment [6] (setting [7]); 98% (active) in experiment [6] (setting [8]); 18.1% in experiment [6] (at 50.0 µM).
Consider `CCc1cccc(CC)c1NC(=S)N/C=C(\C#N)C(=O)c1ccc2ccccc2c1`, for which the growth inhibition in experiment [1] (setting [7]) was 7%; in experiment [1] (setting [8]) it was 14%; in experiment [1] (at 50.0 µM), 44.8%; in experiment [2] (setting [7]), -2%; in experiment [2] (setting [8]) it was 6%; in experiment [2] (at 50.0 µM), 38.5%. Also, the growth inhibition is 0% in experiment [3] (setting [7]); 13% in experiment [3] (setting [8]); 61.4% in experiment [3] (at 50.0 µM); -23% in experiment [4] (setting [7]); 5% in experiment [4] (setting [8]); 6.85% in experiment [4] (at 50.0 µM). Further, the growth inhibition was 3% in experiment [5] (setting [7]); 7% in experiment [5] (setting [8]); 59.1% in experiment [5] (at 50.0 µM); -2% in experiment [6] (setting [7]); 5% in experiment [6] (setting [8]); 67.2% in experiment [6] (at 50.0 µM).
On to `CCCCCCCCNc1ccc(Cl)cc1`, for which the growth inhibition in experiment [1] (setting [7]) is 46%; in experiment [1] (setting [8]), 96% (active); in experiment [1] (at 50.0 µM), 91.8% (active); in experiment [2] (setting [7]) it was 26%; in experiment [2] (setting [8]), 98% (active); in experiment [2] (at 50.0 µM), 93% (active). The growth inhibition in experiment [3] (setting [7]) is 49%; in experiment [3] (setting [8]) it was 97% (active); in experiment [3] (at 50.0 µM), 98.2% (active); in experiment [4] (setting [7]) it was 25%; in experiment [4] (setting [8]) it was 94% (active); in experiment [4] (at 50.0 µM), 81.2% (active). Also, the growth inhibition in experiment [5] (setting [7]) was 8%; in experiment [5] (setting [8]), 97% (active); in experiment [5] (at 50.0 µM), 74.1% (active); in experiment [6] (setting [7]) it was 40%; in experiment [6] (setting [8]), 97% (active); in experiment [6] (at 50.0 µM), 98% (active).
`O=C(CC(O)(c1ccccc1)c1ccc(Cl)cc1)NC(=O)c1ccccc1O` (stereo not given): the growth inhibition in experiment [1] (setting [7]) was 45%; in experiment [1] (setting [8]) it was 93% (active); in experiment [1] (at 50.0 µM), 85% (active); in experiment [2] (setting [7]), 40%; in experiment [2] (setting [8]) it was 98% (active); in experiment [2] (at 50.0 µM), 89% (active). For the same molecule, the growth inhibition was 48% in experiment [3] (setting [7]); 97% (active) in experiment [3] (setting [8]); 91.6% (active) in experiment [3] (at 50.0 µM); 42% in experiment [4] (setting [7]); 99% (active) in experiment [4] (setting [8]); 89% (active) in experiment [4] (at 50.0 µM). Moreover, the growth inhibition is 50% in experiment [5] (setting [7]); 99% (active) in experiment [5] (setting [8]); 86.8% (active) in experiment [5] (at 50.0 µM); 53% in experiment [6] (setting [7]); 97% (active) in experiment [6] (setting [8]); 86.8% (active) in experiment [6] (at 50.0 µM).
On to `CC#CCCCCOC(=O)c1cc([N+](=O)[O-])cc([N+](=O)[O-])c1`, for which the growth inhibition is 97% (active) in experiment [1] (setting [7]); 99% (active) in experiment [1] (setting [8]); 99.5% (active) in experiment [1] (at 50.0 µM); 99% (active) in experiment [2] (setting [7]); 100% (active) in experiment [2] (setting [8]); 99.6% (active) in experiment [2] (at 50.0 µM). The growth inhibition was 98% (active) in experiment [3] (setting [7]); 99% (active) in experiment [3] (setting [8]); 99.6% (active) in experiment [3] (at 50.0 µM); 90% (active) in experiment [4] (setting [7]); 99% (active) in experiment [4] (setting [8]); 99.4% (active) in experiment [4] (at 50.0 µM). In addition, the growth inhibition in experiment [5] (setting [7]) is 98% (active); in experiment [5] (setting [8]) it was 99% (active); in experiment [5] (at 50.0 µM), 99.7% (active); in experiment [6] (setting [7]), 98% (active); in experiment [6] (setting [8]) it was 99% (active); in experiment [6] (at 50.0 µM) it was 99.4% (active).
